TSHR antagonist – blocks TSH signaling through the human TSH receptor; TSHR-expressing cells, TSH-stimulated cAMP HTRF, 2 h; hits give low values; activity change, negative = inhibition, % at 11.5 µM; 330,000 compounds, 0.2% hits;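 active = activity change below a set negative limit, meaning inhibition stronger than a set level, cut at about -70% in these data; inconclusive = activity change between two set negative limits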
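Inhibition of cAMP made by TSHR-expressing cells under TSH stimulation (4nM final, EC80; 2 h, 37 deg C) is quantified with a one-step lysis HTRF kit, anti-cAMP cryptate versus cAMP-d2.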
Gal4-VP16 FLuc – counter-screen for ROR gamma inhibitors: Gal4-VP16 reporter; Drosophila S2 Gal4-VP16 UAS-luciferase, luminescence, 20 h; Potency, µM (highest dose often 53.6 µM), without a hit: top-dose activity, negative = inhibition, most hits filed as inhibitors; 310,000 compounds, 3.5% hits;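 also: Gal4-VP16 expression switched on by copper sulfate through the metallothionein promoter; potency is read from the fitted curve at half-maximal effect; nearly all actives have a fitted effect of over 50% in size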
ELG1 repair inh – ELG1-dependent DNA repair inhibition; HEK293T ELG1-luciferase reporter, luminescence, 16 h; DNA damage induced by 5-fluorouridine; Potency, µM (doses to about 46.1 µM), without a hit: top-dose activity change, negative = inhibition, usual class: inhibitors; 330,000 compounds, 2.3% hits; also: potency is read from the fitted curve at half-maximal effect; nearly all actives have a fitted effect of over 55% in size
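Luminescence from the luciferase reporter, measured 30 min after ONE-Glo reagent at room temperature, was the read-out. Beforehand, 2,000 cells per well were exposed for 16 hr at 37 °C to 5-fluorouridine together with compound or vehicle.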
RORgamma inh – inhibitors of mouse ROR gamma transcriptional activity; P51450; Drosophila S2 Gal4-RORgamma UAS-luciferase reporter, 20 h; Potency, µM (series often up to 53.6 µM), for the others: at the highest dose activity change, negative = inhibition, actives largely listed as inhibitors; 310,000 compounds, 5.4% hits; AID 2551; also: potency is read from the fitted curve at half-maximal effect; nearly all actives have a fitted effect of over 60% in size
Target sequence (P51450 whole entry, looked up, the tested form may be a part): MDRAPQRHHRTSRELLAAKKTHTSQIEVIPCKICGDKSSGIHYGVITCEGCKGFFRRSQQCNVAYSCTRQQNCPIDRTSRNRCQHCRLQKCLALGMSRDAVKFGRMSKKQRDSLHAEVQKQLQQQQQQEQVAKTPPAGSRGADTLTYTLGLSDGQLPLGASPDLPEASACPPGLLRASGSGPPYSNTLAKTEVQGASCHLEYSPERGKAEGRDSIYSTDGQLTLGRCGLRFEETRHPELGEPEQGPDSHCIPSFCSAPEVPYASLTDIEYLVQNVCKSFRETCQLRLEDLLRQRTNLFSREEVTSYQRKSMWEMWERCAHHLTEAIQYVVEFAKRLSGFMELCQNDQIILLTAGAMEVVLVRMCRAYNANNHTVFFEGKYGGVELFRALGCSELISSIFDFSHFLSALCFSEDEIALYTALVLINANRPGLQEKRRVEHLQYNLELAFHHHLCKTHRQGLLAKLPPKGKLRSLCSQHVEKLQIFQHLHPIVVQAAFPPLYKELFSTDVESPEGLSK
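Read-out: Photinus luciferase luminescence; inhibitors lower reporter signal. Insect Schneider cells with Gal4-ROR gamma fusion under metallothionein promoter, UAS reporter; 700 uM final copper sulfate induction, 20 hr, ambient temperature.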
B2AR arrestin – recruits beta-arrestin to the human beta2-adrenergic receptor; beta-arrestin recruitment to beta2AR, cell-based reporter; Potency, µM (doses to about 46.1 µM), for the others: top-dose activation, usual class: activators; 330,000 compounds, 0.02% hits;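 also: potency is read from the fitted curve at half-maximal effect; 0% = DMSO controls and full agonism = EC100 isoproterenol or metaproterenol; nearly all actives have a fitted effect of over 65% in size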
Active calls of the source: *; ? = inconclusive; nt = no result given; [ ] = another dose, or the depositor's remark. Most compounds without a hit are left out; they make up all but 7.5% or so of the library. Unless noted, calls follow the shape of the dose curve; as a rule, active = well fitted curve in the direction sought with a large enough effect; inconclusive = small, poorly fitted or top-dose-only effect, or another doubt; inactive = no such curve, though single readings can be large; an effect the other way counts as inactive or inconclusive. Unless noted, % is scaled to controls: 0 for no effect and ±100 for the full control effect.

SMILES	TSHR antagonist	Gal4-VP16 FLuc	ELG1 repair inh	RORgamma inh	B2AR arrestin
COc1ccc(-c2c(O)c3cc(O)cc(O)c3oc2=O)cc1	nt	?	nt	5%	nt
CCCNC(=S)Nc1ccc(Nc2ccccc2)cc1	0	16µM*	?	5µM*	0%
CC1=[N+](C)c2ccc3ccccc3c2C1(C)C	4	2.5µM*	7%	?	4%
C=Cc1ccc([C@H]2N[C@@H](C(=O)O)CC[C@@H]2C)cc1	nt	-4%[10 µM]	nt	11%[10 µM]	nt
Cc1ccc(N(CCC#N)C(=O)CCl)cc1C	6	-26%	18µM*	?	0%
O=C(O/N=C\c1ccc(N2CCCCC2)c([N+](=O)[O-])c1)c1ccc(Cl)cc1Cl	-19	5%	-7%	15%	0%
C=CCNC(=S)N1CCN(c2ncc3c(=O)c(C(=O)O)cn(CC)c3n2)CC1	-13	1%	?	-30%	1%
COCCNC(=O)C1CCC(Cn2c(=S)[nH]c3ccccc3c2=O)CC1 (centres undefined)	6	15%	-7%	-29%	0%
CNC(=S)Nc1cccc(C(=O)OC)c1	-23	-4%	?	?	-1%
O=C1CCc2cc(S(=O)(=O)Nc3ccccc3F)ccc2N1	29	nt	28%	nt	0%
COc1ccc(OC)c(C(C)NC(=O)C23CC4CC(CC(C4)C2)C3)c1 (centres undefined)	-5	1%	-30%	16%	0%
Cc1c(C(=O)N2CCN(C(c3ccccc3)c3ccccc3)CC2)oc2ccccc12	-26	nt	17%	nt	0%
c1ccc(-c2nc(N3CCN(c4ccccc4)CC3)nc(-n3ccnc3)n2)cc1	-23	16µM*	?	13µM*	0%
COc1ccc(C)cc1N=Nc1ccc(O)c2ncccc12	-4	0.63µM*	?	0.79µM*	0%
OCCNC(=S)NC1CCCCC1	-5	8%	3%	8%	0%
CCCCNC(=O)NS(=O)(=O)c1ccc(CO)cc1	nt	-5%	nt	-14%	nt
CC1=NN(C(N)=S)C(=O)C1N=Nc1c(Br)cc(Br)cc1Br (centres undefined)	-43	1.3µM*	3%	1.4µM*	0%
COc1ccc(C(NC(=O)C(C)C)c2ccc3cccnc3c2O)cc1 (centres undefined)	-5	6.3µM*	2.3µM*	2.2µM*	?
CNC(=S)N/N=C(\C)c1ccc(Cl)s1	29	1.1µM*	7%	0.4µM*	18µM*
Cc1nc([N+](=O)[O-])c(Br)n1CC(=O)c1ccc2ccccc2c1	-3	?	?	14µM*	0%
COc1cccc(/C=C2\SC(=S)N(CCC(=O)NNC(=O)c3ccccc3OC)C2=O)c1	-2	-16%	-15%	?	0%
CCNC(=S)NNC(=O)c1cc(C)on1	-5	-10%	-7%	18µM*	-1%
C=CCNC(=O)c1ccc(C2SCC(=O)N2Cc2ccccc2)cc1 (centres undefined)	8	2%	10%	4%	0%
O=C(c1cncc(Br)c1)N1CCc2ccccc2C1	14	2%	5.8µM*	-2%	0%
C=C1c2cccc(C(F)(F)F)c2O[C@H](C(=O)OCC)C1OC (mixture of isomers)	nt	0%	nt	-1%	nt
SMILES	TSHR antagonist	Gal4-VP16 FLuc	ELG1 repair inh	RORgamma inh	B2AR arrestin
N.N.O=C(O)C1(C(=O)O)CCC1.[Pt]	nt	10%	nt	-1%	nt
CCCc1ncc(CN2CCC(C(=O)Nc3cccc(-c4cscn4)c3)CC2)cn1	-11	-15%	8.2µM*	10%	0%
O=C(N/N=C/c1c[nH]c2ccccc12)c1cc(-c2cccc3ccccc23)n[nH]1	-11	?	-29%	-45%	0%
O=C(NCc1nnc(SCc2ccc(F)cc2)n1-c1ccccc1)C12CC3CC(CC(C3)C1)C2	0	?	?	-3%	-1%
Clc1ccc2c(N/N=C/c3ccc(Br)cc3)ccnc2c1	-2	7.1µM*	16µM*	6.3µM*	3%
COc1ccccc1/C=C/C(=O)c1c2c(c(C)[nH]c1=O)CCCC2	-19	4.5µM*	18µM*	5.6µM*	0%
Cc1ccc(S(=O)(=O)N[C@@H]2COC(=O)C/C=C\[C@H](C)COC(=O)N[C@@H](C)C(=O)C/C=C\[C@H]2C)cc1	nt	0%[10 µM]	nt	1%[10 µM]	nt
S=C1NCN(C2CCCCC2)CN1CCc1ccccc1	16	4µM*	-14%	2.8µM*	3%
CCCc1ccccc1OCCNS(=O)(=O)c1cc2c(cc1C)OCC(=O)N2	0	?	-2%	16%	0%
COc1ccc(OC)c2sc(N(CCN(C)C)C(=O)/C=C/c3cccs3)nc12	20	10µM*	?	16µM*	-1%
S=C(NCc1ccc(Cl)cc1)Nc1ccncc1	-36	7.1µM*	-12%	?	0%
O=C(N/N=C/c1c(O)ccc2ccccc12)c1ccc[n+](CCO)c1	-16	-2%	0%	-59%	0%
COc1ccccc1C(=O)CSc1nccn1C	5	?	?	-29%	0%
CCOC(=O)c1ccc(NC(=S)N(CCN2CCCCCC2)Cc2cccs2)cc1	-2	?	?	13µM*	0%
N#C/C(=C(/O)CCl)c1nc2ccccc2[nH]1	-7	10µM*	-12%	5µM*	-1%
CCCCNC(=S)NCc1ccc2c(c1)cc(C)n2C	-3	?	12%	11µM*	-1%
COc1cc(OC)cc(-c2n[nH]c(=S)n2-c2cc(OC)ccc2OC)c1	-5	-12%	3%	?	0%
C(=N\NCc1ccccc1)/c1ccc2ncccc2c1	-9	-26%	?	4%	0%
COc1ccc(-n2c(COc3cccc4ccccc34)nnc2SCC#N)cc1	-15	-7%	?	-6%	0%
Fc1ccc(N2CN(Cc3cccnc3)CNC2=S)cc1	-5	-9%	-2%	0%	0%
C/C(=N\NC(=O)COc1ccccc1)c1ccc(O)cc1	-2	-21%	?	-1%	-1%
CC(C)Cn1c(N)c(C(=O)COC(=O)c2ccc(O)cc2)c(=O)n(C)c1=O	9	-18%	?	?	0%
O=C(CN1CCN(S(=O)(=O)c2ccccc2F)CC1)Nc1ccccc1C(=O)c1ccccc1	-13	-2%	12µM*	6%	0%
CC(=O)c1cccc(NC(=S)NC(=O)Cc2ccc(Cl)cc2)c1	17	?	0%	10µM*	-1%
O=C(c1ccc(-c2ccc([N+](=O)[O-])cc2)o1)N1CCN(S(=O)(=O)c2cccs2)CC1	-28	nt	?	nt	0%

Assay outcomes: PubChem BioAssay, National Center for Advancing Translational Sciences (NCATS)
